Data reported in PubChem BioAssay.
Active and inactive are the calls of the source.

Tests used:
[1] = target: Albumin (Bos taurus) (UniProt P02769); experiment: bovine serum albumin binders on microarray, profiling panel, artefact control for SMM control protein annotation, biochemical, small-molecule microarray, Alexa647 label, 635/667 nm fluorescence (AID 1118); details: BSA-A647 binding, fluorescence 635 nm, higher = more signal;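 also: score merges 667 nm emission intensity and signal-to-noise per printed compound spot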
[2] = small-molecule microarray binders of probe aXIP, primary screen, biochemical, NeuroSMM set, 635/667 nm fluorescence (AID 1119); details: higher = more signal, called active from +8 up or from −8 down;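 also: probe is the protein aXip251-270 applied at 1 µg/mL to compound-printed slides; binding of probe to printed compounds measured as 667 nm fluorescence plus signal to noise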
[3] = small-molecule binders of probe aNOTCH3, primary screen, biochemical, small-molecule microarray, 635/667 nm fluorescence (AID 1120); details: higher = more signal;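 also: probe is a biotin-tagged antibody raised against NOTCH3 rather than NOTCH3 protein; score merges spot fluorescence near 667 nm with spot signal to noise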
[4] = small-molecule binders of probe aNOTCH2, primary screen, biochemical, small-molecule microarray, 635/667 nm fluorescence (AID 1121); details: higher = more signal;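 also: score merges feature fluorescence read at 667 nm with its signal to noise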
[5] = target: Carbonic anhydrase 2 (Homo sapiens) (UniProt P00918); experiment: CAII small-molecule binders, profiling panel, biochemical, small-molecule microarray, Alexa647-labelled CAII (AID 1122); details: CAII-A647 binding fluorescence, higher = more signal
[6] = COS7 lysate on small-molecule microarray, probe aHis, 635 nm (AID 1123); details: COS7 cell lysate, fluorescence, higher = more signal;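 also: z-score combines 667nm fluorescence intensity with signal-to-noise per printed compound spot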
[7] = compound binding in COS7 lysate, probe aLAP1, primary screen, cell lysate, small-molecule microarray (AID 1124); details: probe aLAP1, fluorescence, higher = more signal;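 also: lysate comes from COS7 cells expressing LAP1 and is applied at 0.3 µg/mL; score merges spot fluorescence near 667 nm with signal-to-noise over triplicate slides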
[8] = test system: Sam68 (KHDRBS1); experiment: Sam68 small-molecule binders, primary screen, biochemical, small-molecule microarray, 635 nm fluorescence (AID 1125); details: small-molecule microarray binding, higher = more signal;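 also: score merges 667 nm channel intensity with signal to noise over triplicate slides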
[9] = test system: Chordin-like protein 2 (CHRDL2); experiment: CHRDL2 small-molecule binders, primary screen, biochemical, small-molecule microarray, 635 nm fluorescence (AID 1126); details: small-molecule microarray binding, fluorescence 635 nm; higher = more signal;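 also: printed compound slides probed with Chrdl2 protein at 4 µg/mL for 1 h at 4 C; score merges 667 nm emission intensity with signal to noise over three replicate slides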
[10] = target: Concanavalin-A (Canavalia ensiformis) (UniProt P02866); experiment: ConA small-molecule binders, primary screen, artefact control for SMM control protein annotation, biochemical, small-molecule microarray, Alexa647 label, 635 nm (AID 1127); details: ConA-A647 binding fluorescence, higher = more signal;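 also: z combines 667 nm emission intensity with signal-to-noise across three replicate slides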
[11] = anti-His antibody binders, primary screen, artefact control for SMM control protein annotation, biochemical, small-molecule microarray, 635 nm fluorescence (AID 1128); details: anti-His Alexa647 antibody binding, higher = more signal;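 also: score merges feature fluorescence with signal-to-noise for each printed compound spot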
[12] = test system: Human papillomavirus type 1a E7 protein (residues 1-88); experiment: HPV1a E7 small-molecule binders, primary screen, biochemical, small-molecule microarray, residues 1-88, 635 nm (AID 1129); details: small-molecule microarray binding, fluorescence 635 nm; higher = more signal
[13] = target: Focal adhesion kinase 1 (Homo sapiens) (UniProt Q05397); experiment: small-molecule microarray binders of FAK, primary screen, biochemical, 635/667 nm fluorescence, BSA, DTT (AID 1130); details: PTK2 binding, 635 nm fluorescence, higher = more signal;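 also: composite of spot emission at 667 nm and signal to noise over triplicate slides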
[14] = test system: Fibrinogen (Alexa647-labelled); experiment: fibrinogen binders on compound microarrays, profiling panel, artefact control for SMM control-protein annotation, biochemical, small-molecule microarray, 635/667 nm fluorescence (AID 1131); details: fibrinogen-A647 binding fluorescence, higher = more signal;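 also: z-score merges 667 nm fluorescence with per-spot signal-to-noise over triplicate slides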
[15] = target: Follistatin (Homo sapiens) (UniProt P19883); experiment: follistatin binders on small-molecule microarrays, primary screen, biochemical, small-molecule microarray, 635/667 nm fluorescence (AID 1132); details: FST binding, 635 nm fluorescence, higher = more signal
[16] = target: Fibroblast growth factor 2 (Homo sapiens) (UniProt P09038); experiment: FGF2 binders on small-molecule microarrays, primary screen, biochemical, small-molecule microarray, 635/667 nm fluorescence (AID 1133); details: small-molecule microarray binding, FGF2, fluorescence 635/667; higher = more signal
[17] = mitochondrial membrane potential change in A549 cells, profiling panel, cell-based, JC-1 fluorescence, basal, 24 h, 100 nL (AID 1138); details: higher = more signal;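 also: A549 lung adenocarcinoma cells under basal conditions with no added stimulus; test concentration not given here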
[18] = test system: Lefty1; experiment: Lefty1 binders on small-molecule microarrays, primary screen, biochemical, small-molecule microarray, 635/667 nm fluorescence (AID 1139); details: small-molecule microarray binding, fluorescence 635/667; higher = more signal
[19] = test system: wheat germ agglutinin (Triticum aestivum), Alexa647-labelled; experiment: wheat germ agglutinin binders on compound microarrays, profiling panel, artefact control for SMM control-protein annotation, biochemical, small-molecule microarray, 635/667 nm fluorescence (AID 1140); details: WGA-A647 binding, 635 nm fluorescence, higher = more signal;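 also: score merges 667 nm feature emission with signal to noise over triplicate slides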
[20] = target: Luciferin 4-monooxygenase (Photinus pyralis) (UniProt P08659); experiment: firefly luciferase enzyme inhibitors, primary screen, biochemical, luminescence, purified enzyme, 2006 set (AID 1141); details: SteadyGlo luminescence, 30 min, higher = more signal, called active from +8 up or from −8 down;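 also: cell-free assay with purified firefly luciferase at 100 ng per well in PBS; test concentration not given here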
Chain of Luciferin 4-monooxygenase (Photinus pyralis) (P08659 whole entry, looked up): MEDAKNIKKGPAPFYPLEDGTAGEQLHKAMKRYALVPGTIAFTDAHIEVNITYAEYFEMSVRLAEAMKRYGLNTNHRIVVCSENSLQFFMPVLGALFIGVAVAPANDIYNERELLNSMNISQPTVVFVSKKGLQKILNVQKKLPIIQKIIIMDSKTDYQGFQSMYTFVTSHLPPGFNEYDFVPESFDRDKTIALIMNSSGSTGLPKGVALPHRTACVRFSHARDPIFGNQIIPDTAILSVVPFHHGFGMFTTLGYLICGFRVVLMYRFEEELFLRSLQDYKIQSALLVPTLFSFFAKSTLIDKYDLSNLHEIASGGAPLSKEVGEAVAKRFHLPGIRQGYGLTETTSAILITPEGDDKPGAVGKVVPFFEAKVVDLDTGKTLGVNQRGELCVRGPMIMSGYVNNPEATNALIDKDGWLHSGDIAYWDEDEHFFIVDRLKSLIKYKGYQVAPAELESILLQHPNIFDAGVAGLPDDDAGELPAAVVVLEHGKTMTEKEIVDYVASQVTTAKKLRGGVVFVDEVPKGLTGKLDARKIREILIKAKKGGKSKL

Chain of Fibroblast growth factor 2 (Homo sapiens) (P09038 whole entry, looked up): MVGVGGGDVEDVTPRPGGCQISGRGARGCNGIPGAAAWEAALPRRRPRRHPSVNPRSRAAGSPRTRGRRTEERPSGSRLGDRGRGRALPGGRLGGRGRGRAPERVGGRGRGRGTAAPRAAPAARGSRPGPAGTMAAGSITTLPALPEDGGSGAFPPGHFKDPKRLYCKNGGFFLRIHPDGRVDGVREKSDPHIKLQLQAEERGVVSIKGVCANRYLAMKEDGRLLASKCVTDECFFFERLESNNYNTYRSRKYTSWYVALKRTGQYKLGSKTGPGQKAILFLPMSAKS
Chain of Concanavalin-A (Canavalia ensiformis) (P02866 whole entry, looked up): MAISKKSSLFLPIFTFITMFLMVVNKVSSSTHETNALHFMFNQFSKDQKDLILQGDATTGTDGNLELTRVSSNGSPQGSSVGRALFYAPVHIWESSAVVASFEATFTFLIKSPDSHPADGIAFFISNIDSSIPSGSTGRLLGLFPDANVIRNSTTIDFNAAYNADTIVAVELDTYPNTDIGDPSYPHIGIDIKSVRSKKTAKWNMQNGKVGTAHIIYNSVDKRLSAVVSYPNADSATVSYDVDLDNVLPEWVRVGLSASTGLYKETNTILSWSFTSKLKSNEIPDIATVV
Chain of Follistatin (Homo sapiens) (P19883 whole entry, looked up): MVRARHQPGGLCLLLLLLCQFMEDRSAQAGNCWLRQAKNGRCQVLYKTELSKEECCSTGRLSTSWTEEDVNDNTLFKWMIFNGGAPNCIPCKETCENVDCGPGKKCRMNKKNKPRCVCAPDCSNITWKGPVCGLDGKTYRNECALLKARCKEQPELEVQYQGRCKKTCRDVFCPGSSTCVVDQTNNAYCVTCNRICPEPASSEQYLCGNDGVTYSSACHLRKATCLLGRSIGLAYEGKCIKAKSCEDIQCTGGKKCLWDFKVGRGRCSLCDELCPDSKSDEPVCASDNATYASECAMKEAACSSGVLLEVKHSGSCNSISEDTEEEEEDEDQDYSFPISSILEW
Chain of Albumin (Bos taurus) (P02769 whole entry, looked up): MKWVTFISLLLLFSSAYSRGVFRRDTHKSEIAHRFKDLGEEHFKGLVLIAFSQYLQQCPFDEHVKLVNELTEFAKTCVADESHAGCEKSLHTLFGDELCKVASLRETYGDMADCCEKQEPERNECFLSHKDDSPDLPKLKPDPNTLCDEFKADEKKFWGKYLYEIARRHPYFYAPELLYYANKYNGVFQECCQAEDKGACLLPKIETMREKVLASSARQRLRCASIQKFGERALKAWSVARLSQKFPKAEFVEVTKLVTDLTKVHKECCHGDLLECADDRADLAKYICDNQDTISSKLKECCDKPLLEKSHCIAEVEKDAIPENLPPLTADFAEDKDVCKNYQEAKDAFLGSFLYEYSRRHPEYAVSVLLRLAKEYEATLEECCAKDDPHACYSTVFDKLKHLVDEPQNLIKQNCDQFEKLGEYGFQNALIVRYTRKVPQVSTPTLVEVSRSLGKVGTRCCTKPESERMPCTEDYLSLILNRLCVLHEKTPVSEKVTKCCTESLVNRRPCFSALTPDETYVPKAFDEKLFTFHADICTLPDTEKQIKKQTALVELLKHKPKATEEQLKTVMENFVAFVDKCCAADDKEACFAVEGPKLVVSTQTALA
Chain of Focal adhesion kinase 1 (Homo sapiens) (Q05397 whole entry, looked up): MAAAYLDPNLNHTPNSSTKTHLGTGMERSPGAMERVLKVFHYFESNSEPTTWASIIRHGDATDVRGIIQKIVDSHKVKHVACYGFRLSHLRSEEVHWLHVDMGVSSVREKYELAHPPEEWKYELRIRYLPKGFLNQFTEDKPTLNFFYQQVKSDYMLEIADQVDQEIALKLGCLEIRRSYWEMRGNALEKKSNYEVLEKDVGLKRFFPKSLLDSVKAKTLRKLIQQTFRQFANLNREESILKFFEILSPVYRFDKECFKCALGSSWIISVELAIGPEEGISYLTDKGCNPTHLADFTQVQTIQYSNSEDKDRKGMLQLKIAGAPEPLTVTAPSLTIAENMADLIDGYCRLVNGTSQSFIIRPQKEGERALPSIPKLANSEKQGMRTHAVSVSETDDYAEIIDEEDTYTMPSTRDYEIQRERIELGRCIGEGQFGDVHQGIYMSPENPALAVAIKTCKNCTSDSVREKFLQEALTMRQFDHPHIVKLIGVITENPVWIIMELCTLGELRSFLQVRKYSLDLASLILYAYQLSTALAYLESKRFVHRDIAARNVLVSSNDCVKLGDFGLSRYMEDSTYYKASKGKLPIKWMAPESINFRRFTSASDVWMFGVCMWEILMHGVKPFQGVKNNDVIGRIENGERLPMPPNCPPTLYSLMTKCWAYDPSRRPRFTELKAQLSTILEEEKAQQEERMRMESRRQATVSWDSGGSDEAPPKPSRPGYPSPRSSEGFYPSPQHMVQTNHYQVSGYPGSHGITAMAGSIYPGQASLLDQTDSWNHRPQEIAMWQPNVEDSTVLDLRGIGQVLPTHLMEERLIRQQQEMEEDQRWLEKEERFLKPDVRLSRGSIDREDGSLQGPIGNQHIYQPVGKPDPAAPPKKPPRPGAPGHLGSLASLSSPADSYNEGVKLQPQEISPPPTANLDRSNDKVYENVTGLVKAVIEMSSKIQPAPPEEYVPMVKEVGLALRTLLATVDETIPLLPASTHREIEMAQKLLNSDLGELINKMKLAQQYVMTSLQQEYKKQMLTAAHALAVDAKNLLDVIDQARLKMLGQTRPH

Row | SMILES | composite z-score [1] | composite Z-score [2] | composite z-score [3] | composite z-score [4] | composite z-score [5] | composite z-score [6] | composite z-score [7] | composite z-score [8] | composite z-score [9] | composite z-score [10] | composite z-score [11] | composite z-score [12] | composite z-score [13] | composite z-score [14] | composite z-score [15] | composite z-score [16] | z-score [17] | composite z-score [18] | composite z-score [19] | z-score [20]
1 | CO[C@@H]1COC(=O)CC=C[C@H](C)[C@H](OC)COC(=O)[C@@H]2CCCN2C(=O)CC=C[C@H]1C | -0.568 | 0.598 (inactive) | -0.116 | -0.154 | -0.623 | -0.301 | 0.569 | 0.442 | 1.44 | -0.371 | -0.51 | -0.838 | -0.226 | -2.24 | 1.38 | 1.69 | -0.213 | 1.45 | -1.11 | -0.577 (inactive)
2 | CO[C@H]1COC(=O)CCC[C@H](C)[C@@H](OC)COC(=O)CC=C[C@@H]1C | -0.553 | 0.168 (inactive) | -0.136 | -0.0766 | -0.298 | -0.378 | -0.0711 | 0.113 | 0.896 | -0.427 | 1.36 | -0.117 | -0.246 | -0.0891 | 0.393 | 0.638 | -0.86 | 0.562 | -0.181 | 0.949 (inactive)
3 | COc1ccc(COC(=O)NN=C2C[C@@H](O)[C@@H](O)[C@@H]3[C@@H]4C(=O)N(C5CCCCC5)C(=O)[C@@H]4CC[C@@H]23)cc1 | 0.157 | -0.218 (inactive) | 0.289 | -0.0256 | -0.143 | 0.0678 | -0.253 | -0.0188 | -0.108 | -0.35 | 0.123 | -0.0517 | 0.0581 | 0.0695 | -0.148 | -0.373 | 0.847 | -0.371 | 0.401 | 0.0242 (inactive)
4 | CC(C)(C)N1C(=O)[C@H]2[C@H]3[C@H](O)[C@H](O)CC(=NNC(=O)OCc4ccccc4)[C@@H]3CC[C@H]2C1=O | 0.303 | -0.151 (inactive) | 0.073 | -0.0515 | 0.0243 | 0.728 | 0.3 | 0.692 | 0.397 | 0.87 | 0.0938 | 0.486 | 0.32 | 0.459 | 0.258 | 0.704 | -0.202 | 0.34 | 0.433 | -0.728 (inactive)
5 | C[C@@H]1CC[C@@H](C(=O)O)N[C@H]1c1cccc(N2CCOCC2)c1 | 0.262 | 0.227 (inactive) | 0.0624 | -0.126 | 0.295 | 0.531 | -0.581 | 0.225 | 0.224 | 0.305 | 0.06 | 0.827 | 0.455 | 0.301 | 0.769 | 0.652 | 2.11 | 0.554 | 0.227 | -1.34 (inactive)
6 | CCOC(=O)CCN1C(=O)[C@H]2[C@H]3[C@H](O)[C@H](O)CC(=NOCC=C(C)CCC=C(C)C)[C@@H]3CC[C@H]2C1=O | 0.275 | -0.754 (inactive) | -0.0043 | -0.154 | 0.003 | 0.0888 | 0.0278 | 0.449 | 0.434 | 1.01 | -0.34 | 0.741 | -0.115 | 0.7 | 0.696 | 0.884 | 0.0237 | 0.537 | 0.132 | 0.597 (inactive)
7 | COC(=O)CC=C[C@@H](C)[C@@H](C=NOC[C@@H](C)[C@H](OCc1ccccc1)C(C)C)NS(=O)(=O)c1ccc(C)cc1 | -1.05 | 0.216 (inactive) | -0.161 | -0.216 | -0.351 | -0.342 | 0.102 | -0.135 | 0.271 | -0.596 | 1.82 | -0.588 | -0.424 | -1.52 | 0.131 | 0.0249 | -0.48 | 0.329 | -1.57 | 0.419 (inactive)
8 | CC(C)(C)N1C(=O)[C@H]2[C@H]3[C@H](O)[C@H](O)CC(=NOC[C@@H](O)COCc4ccco4)[C@@H]3CC[C@H]2C1=O | 0.617 | 0.103 (inactive) | -0.0311 | -0.0984 | -0.129 | 0.0171 | 0.227 | -0.254 | 0.107 | 0.506 | -0.329 | -0.451 | -0.0584 | 0.961 | -0.396 | -0.0677 | -0.521 | -0.211 | 0.915 | -0.124 (inactive)
9 | CC(=O)OC[C@H]1O[C@H](CCON=C(C)C)C=C[C@@H]1OC(C)=O | 0.123 | -0.0706 (inactive) | -0.0362 | -0.0651 | -0.177 | -0.308 | -0.0375 | -0.406 | 0.445 | 0.186 | 1.56 | -0.33 | 0.115 | 0.0586 | 0.521 | 0.247 | 0.0315 | 0.377 | -0.178 | 0.654 (inactive)
10 | CCOC(=O)NN=C1C[C@@H](O)[C@@H](O)[C@@H]2[C@@H]3C(=O)N(CC)C(=O)[C@@H]3CC[C@H]12 | 0.541 | -0.415 (inactive) | -0.0879 | -0.126 | 0.448 | 0.0053 | -0.0396 | -0.221 | 0.202 | 0.173 | 0.241 | -0.351 | 0.105 | 0.569 | -0.408 | 0.0278 | -0.00768 | 0.0358 | 0.195 | -0.557 (inactive)
11 | COC(=O)CC=C[C@@H](C)[C@@H](C=NOC[C@@H](O)COCc1ccco1)OC | -0.15 | -2 (inactive) | -0.262 | -0.14 | -0.134 | -0.452 | 0.0649 | -0.684 | 1.36 | -0.619 | 1.46 | -0.464 | -0.354 | -1.2 | 1.15 | 0.509 | 0.662 | 1.02 | -0.83 | -1.3 (inactive)
